This passage reports inhibition results from PubChem BioAssay AID651610 (Broad Institute, 2012).

Out of some 360,000 compounds screened, about 3,900 (1.1%) were called active. The sample holds actives, similar compounds and a random draw of the others, so the mix is not that of the screen.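 The calls were made as follows: active = mean replicate inhibition score of at least 50 and every replicate individually at or above 50; inconclusive = only one of the two criteria met; inactive = mean below 50 and not all replicates reaching 50.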

This assay in a line: blockers of JRFL envelope-mediated fusion – HeLa-JRFL effector, CEM21 target cells, luciferase, primary screen (AID 651610).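 Also: 0% = plate neutral controls and 100% = maraviroc near 300 nM.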 The following applies: HeLa-JRFL Env/CEM21 cell fusion, hits give high values; at 16.7 µM unless noted.
For `O=C(O)C1CCN(C(=O)c2cc(F)cc3c2OCOC3)CC1`, the inhibition is -1.42% [at 12.3 µM] (inactive). As to `CCOC(=O)C1C(C)C(C(C)(C)C)N(S(=O)(=O)c2ccc(C)cc2)C1c1ccccc1` (centres undefined), the inhibition was 77.2% [at 12.3 µM] (active).

Take `CN(C)c1ccc2c(c1)[C@@H]1C[C@@H](CC(=O)NCc3ccccn3)O[C@H](CO)[C@@H]1O2`: the inhibition is 6.38% (inactive). Under `COc1ccccc1C(=O)COC(=O)CNS(=O)(=O)c1ccc(NC(C)=O)cc1` stands -8.08% [at 12.3 µM] (inactive).

`COCC(=O)N1C[C@@H](C)[C@H](OC)CN(C)C(=O)c2cc(NC(=O)c3cc(C)on3)ccc2OC[C@@H]1C`: the inhibition is -4.38% (inactive). `Cc1ccc(S(=O)(=O)N[C@H]2CC[C@@H](CC(=O)NCc3ccc(Cl)c(Cl)c3)O[C@H]2CO)cc1`: the inhibition is 16.7% (inactive).

Turning to `CCOC(=O)c1[nH]c2ccccc2c1N=C(C)N(CC)CC`, the inhibition is -0.896% [at 12.3 µM] (inactive).

In the case of `CO[C@@H]1CN(C)C(=O)c2cc(NC(=O)C3CCOCC3)ccc2OC[C@H](C)N(C)C[C@H]1C`, the inhibition is 0.584% (inactive).

Regarding `O=C(C[C@H]1C[C@@H]2c3cc(NC(=O)C4CCC4)ccc3O[C@@H]2[C@H](CO)O1)NCCN1CCCCC1`, the inhibition was 16.8% (inactive).

`COc1ccc(CCN2C(=O)C(C)=C(C)C2=O)cc1OC`: the inhibition is -2.55% [at 12.3 µM] (inactive). Regarding `COC(=O)[C@]12C[C@H](CC(=O)NCc3ccccc3)C(=O)N(CCC3=CCCCC3)C1=C[C@H](C(C)(C)C)O[C@@H]2C`, the inhibition is 67.5% [at 12.3 µM] (active). The result for `Nc1ccn(CC(=O)N2CCN(c3ccccn3)CC2)c(=O)n1` reads 15.1% [at 12.3 µM] (inactive). As for `O=C(Nc1nc(-c2ccc3c(c2)OCO3)cs1)c1ccncc1`, the inhibition is 71% [at 12.3 µM] (active).

Consider `COCCCNC(=O)c1ccc(-c2c(C)noc2C)c2ccoc12`, for which the inhibition was -11% [at 12.3 µM] (inactive). For `O=C(CCN1CCCCC1)N[C@@H]1C=C[C@@H](CC(=O)N2CCC(Cc3ccccc3)CC2)O[C@H]1CO`, the inhibition was 3.09% (inactive). On to `COC(=O)CN(C(=S)Nc1ccc(Cl)cc1)C1CC(=O)N(c2ccc(OC)cc2)C1=O` (centres undefined), for which the inhibition is -3.79% [at 12.3 µM] (inactive). Regarding `NC(=O)c1sc2nc3c(c(-c4ccccc4)c2c1N)CCC3`, the inhibition was 103% [at 12.3 µM] (active). As to `CC(C)NC(=O)Nc1ccc2c(c1)C(=O)N([C@@H](C)CO)C[C@H](C)[C@H](CN(C)S(=O)(=O)c1cccs1)O2`, the inhibition was -7.33% (inactive). `O=C(NNC(=O)c1ccc(-c2ccccc2)cc1)Nc1ccccc1`: the inhibition is 17% [at 12.3 µM] (inactive). On to `COc1ccc(C(=O)Nc2cc(S(=O)(=O)N3CCCC3)ccc2Cl)cc1`, for which the inhibition is -8.82% [at 12.3 µM] (inactive). Consider `C[C@@H]1CN([C@@H](C)CO)C(=O)c2cc(C#CCc3ccccc3)cnc2O[C@@H]1CN(C)C(=O)C1CCOCC1`, for which the inhibition is 6.96% (inactive).

Regarding `Cc1cccc(C)c1-n1nnnc1C(CCc1ccccc1)N1CCN(C/C=C/c2ccccc2)CC1` (centres undefined), the inhibition was -59.3% [at 12.3 µM] (inactive). Under `COc1ccc(CCNC(=O)CS(=O)(=O)Cc2nc(-c3ccc(C)cc3)oc2C)cc1OC` stands 9.54% [at 12.3 µM] (inactive); under `C[C@@H]1CN([C@@H](C)CO)S(=O)(=O)c2ccc(C#C[C@@H](C)O)cc2O[C@@H]1CN(C)CC1CC1`, -13.5% (inactive).

Take `Fc1ccc(-n2c(Cc3ccccc3)nnc2SCc2nc(-c3ccc(Cl)cc3)no2)cc1`: the inhibition is 79.7% [at 12.3 µM] (active). Under `CCCC(=O)Nc1ccc2c(c1)OC[C@@H](C)N(CC1CCOCC1)C[C@H](C)[C@H](OC)CN(C)C2=O` stands -7.57% (inactive).

Regarding `O=C(Nc1cc(Cl)cc(Cl)c1)N[C@H]1CC[C@@H](CCNS(=O)(=O)c2cccc(F)c2)O[C@H]1CO`, the inhibition was 0.313% (inactive).

In the case of `C[C@@H]1CN([C@H](C)CO)C(=O)Cc2cc(NC(=O)Nc3ccc(F)cc3)ccc2O[C@@H]1CN(C)C(=O)Nc1ccc2c(c1)OCO2`, the inhibition was 8.43% (inactive). For `COc1cc(/C=C(/NC(=O)c2ccc(Cl)cc2Cl)C(=O)O)cc(OC)c1OC`, the inhibition is 4.88% [at 12.3 µM] (inactive). Take `COc1ccc(CNC(=O)C2(CC3CC(c4ccccc4)=NO3)CCN(C(=O)c3cccc(O)c3)CC2)cc1` (centres undefined): the inhibition was 65.8% [at 12.3 µM] (active). On to `CCOc1ccc(N2C(=O)CC(N(CCc3ccc(OC)c(OC)c3)C(=S)Nc3ccccc3)C2=O)cc1` (centres undefined), for which the inhibition is 58.4% [at 12.3 µM] (active).

On to `Cc1cc(C)cc(OCC(=O)Nc2ccc(S(=O)(=O)Nc3ccccn3)cc2)c1`, for which the inhibition was 19.9% [at 12.3 µM] (inactive). Under `COC(=O)[C@]1(Cc2ccccc2)N[C@H](CN(C)S(=O)(=O)c2ccc(F)cc2)[C@@H]2C(=O)N(Cc3ccccc3)C(=O)[C@@H]21` stands 31.6% [at 12.3 µM] (inactive). Under `CN1CCN(C(=O)C[C@@H]2C[C@@H]3c4cc(NC(=O)c5ccc6c(c5)OCO6)ccc4O[C@@H]3[C@H](CO)O2)CC1` stands 2.49% (inactive); under `C[C@H](CO)N1C[C@H](C)[C@@H](CN(C)Cc2ccc(Oc3ccccc3)cc2)Oc2ccc(NS(=O)(=O)c3ccc(F)cc3)cc2CC1=O`, 6.63% (inactive). `CC(=O)Nc1ccc(NS(=O)(=O)c2ccc3c(c2)NC(=O)CC(=O)N3)cc1`: the inhibition was -3.1% [at 12.3 µM] (inactive). On to `CCCNC(=O)N1[C@@H](C#N)[C@H](c2ccc(-c3ccc(C(=O)N(C)C)cc3)cc2)[C@@H]1CO`, for which the inhibition was 26% (inactive).

Turning to `O=C(Cc1ccncc1)Nc1ccc2c(c1)[C@@H]1C[C@H](CC(=O)N3CCCCC3)O[C@H](CO)[C@@H]1O2`, the inhibition was 9.17% (inactive). The result for `CC1(C(=O)NCc2ccc3c(c2)OCO3)CCN1C(=O)Cc1cccc2ccccc12` (centres undefined) reads -2.06% [at 12.3 µM] (inactive); that for `COc1cccc2c1C(=O)c1c(O)c3c(c(O)c1C2=O)CC(O)(C(C)=NNC(=O)c1ccc(Cl)c(Cl)c1)CC3OC1CC(N)C(O)C(C)O1` (centres undefined), 86% [at 12.3 µM] (active); that for `CC(C)(C)NC(=O)C(CCc1ccccc1)n1c(=O)c(-c2ccccc2)nc2ccccc21` (centres undefined), 20.1% [at 12.3 µM] (inactive). The result for `C[C@@H]1CCCCO[C@H](CN(C)Cc2ccccc2)[C@@H](C)CN([C@H](C)CO)C(=O)c2cc(NS(C)(=O)=O)ccc2O1` reads -1.64% (inactive). Regarding `COc1ccc(CN(C)C[C@H]2Oc3c(NC(=O)C4CCCCC4)cccc3C(=O)N([C@@H](C)CO)C[C@@H]2C)cc1`, the inhibition is 7.57% (inactive). For `CC(C)c1cc(C(=O)NC2CCCCCC2)c2ccccc2n1`, the inhibition is 30.2% [at 12.3 µM] (inactive). Take `Cc1ccc(Cc2c(-c3ccc(C)cc3)nc3c4ccccc4ccn23)cc1`: the inhibition is 14.4% [at 12.3 µM] (inactive). Under `CN(C)CCCn1c(=O)n(Cc2ccccc2)c(=O)c2c3c(sc21)CCCCC3` stands 63.7% [at 12.3 µM] (active); under `C[C@@H]1CN([C@@H](C)CO)C(=O)Cc2cc(NS(=O)(=O)c3cccs3)ccc2O[C@@H]1CN(C)C(=O)Nc1ccc(C(F)(F)F)cc1`, 0.927% (inactive); under `C[C@@H]1CN([C@@H](C)CO)C(=O)c2cc(NC(=O)Nc3ccc4c(c3)OCO4)ccc2O[C@@H]1CN(C)C(=O)Nc1ccc2c(c1)OCO2`, 16% (inactive). As to `CNS(=O)(=O)c1cccc(C(=O)NC2CCCc3ccccc32)c1` (centres undefined), the inhibition is 15.1% [at 12.3 µM] (inactive). With `CCCN1C[C@@H](C)[C@@H](OC)CN(C)C(=O)c2ccc(NC(=O)Nc3cccc(F)c3)cc2OC[C@@H]1C`, the inhibition is -6.04% (inactive). The result for `CC1(Cc2cccc(C#N)c2)C(=O)Nc2ccc(-c3cccc(C(F)(F)F)c3)cc21` (centres undefined) reads 76.4% [at 12.3 µM] (active). As for `Cc1ccc(S(=O)(=O)N2CCC(C(=O)N3CCCCCCC3)CC2)cc1`, the inhibition was -2.71% [at 12.3 µM] (inactive). The result for `Cc1ccc(S(=O)(=O)N(C)C[C@H]2Oc3ccc(NC(=O)CCC(F)(F)F)cc3C(=O)N([C@@H](C)CO)C[C@H]2C)cc1` reads 9.23% (inactive); that for `Cc1ccc(CN2CC(C(=O)N3CCN(S(=O)(=O)c4ccccc4)CC3)CC2=O)cc1` (centres undefined), 64.5% [at 12.3 µM] (active); that for `CCn1c(SCC(=O)NC2CCCC2)nnc1-c1ccoc1C`, -2.28% [at 12.3 µM] (inactive).

`COc1cccc(CNc2nc(NCc3ccccc3OC)nc3ccsc23)c1`: the inhibition was 72.3% [at 12.3 µM] (active). Turning to `COc1ccc(C#Cc2cnc3c(c2)C(=O)N([C@H](C)CO)C[C@@H](C)[C@@H](CN(C)C(=O)CN(C)C)O3)cc1`, the inhibition is -3.11% (inactive).

Consider `CO[C@H]1CN(C)C(=O)c2cc(NC(=O)C3CCCC3)ccc2OC[C@@H](C)N(C(=O)CC2CC2)C[C@@H]1C`, for which the inhibition was -11.3% (inactive).

For the molecule `C[C@H](CO)N1C[C@H](C)[C@@H](CN(C)C(=O)c2ccccc2)OCCCC[C@H](C)Oc2ccc(NC(=O)c3ccccc3)cc2C1=O`, the inhibition is -52.7% (inactive). The result for `COc1ccc(C(CNC(=O)COc2ccccc2OC)N2CCCCC2)cc1` (centres undefined) reads 1.58% [at 12.3 µM] (inactive); that for `COc1ccc(S(=O)(=O)N(C)C[C@H]2OCCCC[C@@H](C)Oc3ccc(NC(=O)c4ccncc4)cc3C(=O)N([C@H](C)CO)C[C@@H]2C)cc1`, 13.6% (inactive). As for `COC(C(=O)Nc1ccc(S(=O)(=O)Nc2ccc(C)c(C)c2)cc1)c1ccccc1` (centres undefined), the inhibition was -13.7% [at 12.3 µM] (inactive). As for `O=C(CSc1nc(O)c(Cc2ccccc2)c(=O)[nH]1)Nc1nc2c(s1)CCCC2`, the inhibition is 25.1% [at 12.3 µM] (inactive). For `COc1ccc([Si](C)(C)[C@@H]2[C@@H](CCO)O[C@]3(C(=O)N(Cc4ccccc4)c4ccc(N5CCC5=O)cc43)[C@H]2C)cc1`, the inhibition was 15.1% (inactive).

In general, inhibition refers to the relative decrease from the control value, in per cent.
